Assay results taken from the supplement of paper PMC12350171.
Where a name gives a salt, the structure may show the parent alone. Values without a mark were called inactive.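 Rule for the calls: active = AUC significantly below DMSO controls by Student t-fit with adjusted P under 0.01; inactive = not significantly reduced.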

These molecules were tested on Haemophilus parainfluenzae (assay: growth AUC normalised to DMSO control (fraction of control); higher = less growth inhibition, active = hit call of the paper). Conditions: 20 µM.
In short: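 After two anaerobic passages, pathogens were added at a starting OD578 of 0.01 to pre-reduced mGAM plates holding compound at 20 μM with 1% DMSO; hemin and NAD were supplemented for Haemophilus parainfluenzae. Sealed with breathable membranes, plates were read at OD578 hourly for 24 h, in three biological replicates. The trapezoidal rule, applied up to the exponential-to-stationary transition, gave the growth-curve AUC, which was normalised to DMSO controls on the same plate.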

Row | SMILES | growth AUC normalised to DMSO control
1 | CC(=O)OCC(=O)[C@@]12OC3(CCCC3)O[C@@H]1C[C@H]1[C@@H]3CCC4=CC(=O)C=C[C@]4(C)[C@@]3(F)[C@@H](O)C[C@@]12C [Amcinonide] | 1.03
2 | CCN1C(=O)NC(c2ccccc2)C1=O (centres undefined) [Ethotoin] | 1.01
3 | CCCCC(CC)CNC(=N)NC(=N)NCCCCCCNC(=N)NC(=N)NCC(CC)CCCC (centres undefined) [Alexidine dihydrochloride] | 0.861
4 | Clc1ccccc1CN1CCc2sccc2C1 [Ticlopidine hydrochloride] | 0.972
5 | COc1ccc2[nH]c([S+]([O-])Cc3ncc(C)c(OC)c3C)nc2c1 (centres undefined) [Omeprazole] | 0.919
6 | CC(C)(Oc1ccc(Cl)cc1)C(=O)O [Clofibric acid] | 0.908
7 | Clc1cccc(Cl)c1NC1=NCCN1 [Clonidine hydrochloride] | 0.978
8 | CC(C)(C)NC[C@H](O)COc1ccccc1C1CCCC1 [Penbutolol sulfate] | 1.02
9 | CC(C(=O)O)c1ccc(N2Cc3ccccc3C2=O)cc1 (centres undefined) [Indoprofen] | 1.02
10 | CNc1ncnc2c1ncn2[C@@H]1O[C@H](CO)[C@@H](O)[C@H]1O [N6-methyladenosine] | 1.01
11 | O=C(O)c1cc(/N=N/c2ccc(S(=O)(=O)Nc3ccccn3)cc2)ccc1O [Sulfasalazine] | 1.04
12 | CN1CCCC(CC2c3ccccc3Sc3ccccc32)C1 (centres undefined) [Metixene hydrochloride] | 0.999
13 | COc1ccccc1Oc1c(NS(=O)(=O)c2ccc(C(C)(C)C)cc2)nc(-c2ncccn2)nc1OCCO [Bosentan] | 0.966
14 | CCN(Cc1ccncc1)C(=O)C(CO)c1ccccc1 (centres undefined) [Tropicamide] | 0.816
15 | COc1cc(N)c(Cl)cc1C(=O)NC1CCN(Cc2ccccc2)CC1 [Clebopride maleate] | 0.989
16 | CN1CCCC(n2nc(Cc3ccc(Cl)cc3)c3ccccc3c2=O)CC1 (centres undefined) [Azelastine hydrochloride] | 0.994
17 | O=C(NCC1CCCCN1)c1cc(OCC(F)(F)F)ccc1OCC(F)(F)F (centres undefined) [Flecainide acetate] | 0.99
18 | Nc1nc(=O)c2nc(CNc3ccc(C(=O)N[C@@H](CCC(=O)O)C(=O)O)cc3)cnc2[nH]1 [Folic acid] | 0.978
19 | CC(C)NCC(O)COc1ccc(CCOCC2CC2)cc1 (centres undefined) [Betaxolol hydrochloride] | 0.988
20 | CCCCCCCCNC(C)C(O)c1ccc(SC(C)C)cc1 (centres undefined) [Suloctidil] | 0.986

Row | SMILES | growth AUC normalised to DMSO control
21 | CN(Cc1cnc2nc(N)nc(N)c2n1)c1ccc(C(=O)N[C@@H](CCC(=O)O)C(=O)O)cc1 [Amethopterin] | 0.0201 (active)
22 | Nc1ccc(S(=O)(=O)Nc2ccccn2)cc1 [Sulfapyridine] | 0.976
23 | CN(C)CCCO[C@@H]1[C@H]2OC(C)(C)O[C@H]2O[C@@H]1[C@H](O)CO [Amiprilose hydrochloride] | 0.963
24 | CO[C@@H]1[C@@H](O[C@@H]2O[C@H](C)[C@@H](O[C@H]3C[C@@](C)(O)[C@@H](OC(=O)CC(C)C)[C@H](C)O3)[C@H](N(C)C)[C@H]2O)[C@@H](CC=O)C[C@@H](C)[C@@H](O)/C=C/C=C/C[C@@H](C)OC(=O)C[C@H]1OC(C)=O [Josamycin] | 0.0327 (active)
25 | O=C(O)c1ccccc1Nc1cccc(C(F)(F)F)c1 [Flufenamic acid] | 0.932
26 | COCCOC(=O)C1=C(C)NC(C)=C(C(=O)OC/C=C/c2ccccc2)C1c1cccc([N+](=O)[O-])c1 (centres undefined) [Cilnidipine] | 1
27 | Cc1ccc(S(=O)(=O)NC(=O)NN2CCCCCC2)cc1 [Tolazamide] | 1.04
28 | CCN(CC)CC#CCOC(=O)C(O)(c1ccccc1)C1CCCCC1 (centres undefined) [Oxybutynin chloride] | 0.952
29 | CCOC(=O)C1=C(C)NC(C)=C(C(=O)OC)C1c1cccc([N+](=O)[O-])c1 (centres undefined) [Nitrendipine] | 1.03
30 | CCCN(CCC)CCc1cccc2c1CC(=O)N2 [Ropinirole hydrochloride] | 1
31 | O=C(O)CCC(=O)Nc1ccc(S(=O)(=O)Nc2nccs2)cc1 [Succinylsulfathiazole] | 1.01
32 | CCC1(C)CC(=O)NC1=O (centres undefined) [Ethosuximide] | 1.06
33 | C=C[C@H]1CN2CC[C@H]1C[C@@H]2[C@@H](O)c1ccnc2ccc(OC)cc12 [Quinidine hydrochloride monohydrate] | 1.01
34 | Cc1cn[nH]c1 [Fomepizole] | 0.954
35 | CC(=O)OCC(CCn1cnc2cnc(N)nc21)COC(C)=O [Famciclovir] | 1.02
36 | C[N+]1(C)CCC(=C(c2ccccc2)c2ccccc2)CC1 [Diphemanil methylsulfate] | 0.949
37 | Cc1c(Cl)cccc1Nc1ccccc1C(=O)O [Tolfenamic acid] | 0.852 (active)
38 | COc1ccc(C2CNC(=O)C2)cc1OC1CCCC1 (centres undefined) [Rolipram] | 0.952
39 | NS(=O)(=O)c1cc2c(cc1C(F)(F)F)NC(Cc1ccccc1)NS2(=O)=O (centres undefined) [Bendroflumethiazide] | 1.02
